High-throughput results (PubChem)
A selection: hits, their analogues and other compounds. The true share with any hit is near 7.3%.
p53 reactivator: qHTS assay for re-activators of p53 using a Luc reporter | H1299 p53-A138V BP100-luciferase reporter, luminescence, 24 h | Potency, µM (highest dose often 92.2 µM), for inactives: top-dose activity change, positive = activation, actives largely listed as activators | 320,000 tested, 0.063% active | AID 504706, 2011; also: % of control where 0% means no effect; nearly all actives have a fitted effect of over 45% in size
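p53-null H1299 cells stably carrying temperature-sensitive p53-A138V and a BP100-luciferase reporter were pinned with compounds (4-point, 1:5 series) and held 24 hrs at 37 deg C. Luminescence was read 10 min after detection reagent.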
Rab9 promoter act: qHTS Assay for Rab9 Promoter Activators. Huh7 Rab9 promoter-luciferase reporter, luminescence, 24 h. Potency, µM (titrated, usually from 9.22 µM), for the others: at the highest dose activation, negative = inhibition, actives largely listed as activators. 320,000 tested, 2.8% active; also: % of control where 0% means no effect; nearly all actives have a fitted effect of over 60% in size
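Huh7 cells stably carrying a Rab9 promoter-luciferase reporter, 1500 cells per well in OP-MEM I with 10% FBS, treated with compound 24 hours at 37C. Luciferase activity read by luminescence after 10 minutes with Amplite reagent.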
NPC1 promoter act: qHTS Assay for NPC1 Promoter Activators; 320,000 tested, 2.4% active; Potency, µM (doses to about 9.22 µM), without a hit: top-dose activation, most hits filed as activators; Huh7 NPC1 promoter luciferase reporter, 24 h; also: % of control where 0% means no effect; nearly all actives have a fitted effect of over 60% in size
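Compounds in DMSO were transferred onto Huh7 NPC1-luciferase reporter cells pre-incubated 2 h; after 24 h at 37 °C, Amplite reagent was dispensed and luminescence recorded 10 min later.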
ELG1 genotox: qHTS screen for small molecules that induce genotoxicity in human embryonic kidney (HEK293T) cells expressing luciferase-tagged ELG1; HEK293T ELG1-luciferase reporter, luminescence, 16 h; Potency, µM (series often up to 46 µM), inactives show top-dose activity change, positive = activation, hits mostly activators; 330,000 tested, 1.3% active; AID 504466, 2011; also: % of control where 0% means no effect; nearly all actives have a fitted effect of over 60% in size
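Luminescence read-out: rising ELG1-luciferase signal, reflecting elevated ELG1 protein under genetic stress, flags genotoxic compounds. Cells were treated for 16 hr at 37 °C before ONE-Glo detection.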
FLuc modulator: qHTS profiling assay for firefly luciferase inhibitor/activator using purifed enzyme and Km concentrations of substrates (counterscreen for miR-21 project) | 360,000 tested, 6.9% active | Luciferin 4-monooxygenase (Photinus pyralis), P08659 | AID 588342, 2011 | Potency, µM (series often up to 57.5 µM), for inactives: at the top dose activity change, negative = inhibition, most hits filed as inhibitors | purified FLuc, Km substrates, luminescence inhibition;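 also: plate controls were vehicle for no effect and reference inhibitor for full effect; nearly all actives have a fitted effect of over 55% in size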
Target sequence (P08659 whole entry, looked up): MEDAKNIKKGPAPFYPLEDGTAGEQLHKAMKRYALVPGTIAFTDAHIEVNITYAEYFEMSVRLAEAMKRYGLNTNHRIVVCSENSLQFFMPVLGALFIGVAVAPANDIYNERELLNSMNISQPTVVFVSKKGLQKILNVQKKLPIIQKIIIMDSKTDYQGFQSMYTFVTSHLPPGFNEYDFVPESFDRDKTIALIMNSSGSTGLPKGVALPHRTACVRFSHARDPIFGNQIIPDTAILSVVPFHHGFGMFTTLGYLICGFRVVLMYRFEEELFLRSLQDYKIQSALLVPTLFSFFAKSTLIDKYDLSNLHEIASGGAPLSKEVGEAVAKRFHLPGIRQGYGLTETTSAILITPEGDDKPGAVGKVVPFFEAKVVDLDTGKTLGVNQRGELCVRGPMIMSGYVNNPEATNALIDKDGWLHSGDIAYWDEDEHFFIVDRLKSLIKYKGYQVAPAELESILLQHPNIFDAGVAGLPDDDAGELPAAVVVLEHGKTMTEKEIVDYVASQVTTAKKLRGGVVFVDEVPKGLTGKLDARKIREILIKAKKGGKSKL
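Purified P. pyralis luciferase, 10 nM final, with Km-level 10 uM D-luciferin and 10 uM ATP in 50 mM Tris acetate pH 7.5, 10 mM Mg acetate, 0.01% Tween-20, 0.05% BSA; 6-point qHTS titration about 60 µM downward; luminescence read.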
SMN2 splice enh: qHTS Assay for Enhancers of SMN2 Splice Variant Expression; HEK293 SMN2-luciferase splicing reporter, luminescence, 30-36 h; Potency, µM (highest dose often 46.1 µM), for inactives: top-dose activity change, positive = activation, hits mostly activators; 210,000 tested, 2.8% active; AID 1458, 2008; also: % of control where 0% means no effect; nearly all actives have a fitted effect of over 55% in size
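HEK293 cells carry an SMN2 minigene-luciferase reporter in which exon 7 inclusion puts luciferase in frame. Cells were seeded at 2000 cells/well, attached for 10-12 hours, then exposed to compounds for 30-36 hours at 37C before ONE-Glo luminescence.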
Numbers without * were called inactive; u = inconclusive; x = no result shown; [ ] = another dose, or the depositor's remark. Calls follow the shape of the dose curve; as a rule, active = well fitted curve in the direction sought with a large enough effect; inconclusive = small, poorly fitted or top-dose-only effect, or another doubt; inactive = no such curve, though single readings can be large; an effect the other way counts as inactive or inconclusive. Potency is read from the fitted curve at half-maximal effect.

SMILES	p53 reactivator	Rab9 promoter act	NPC1 promoter act	ELG1 genotox	FLuc modulator	SMN2 splice enh
Cc1cc(NC(=O)COC(=O)C2CCN(C(=O)c3ccc(Cl)cc3)CC2)no1	-2%	1%	-2%	0%	1%	0%
O=C1COc2cc(S(=O)(=O)CCC(=O)N3CCN(c4cccc(Cl)c4)CC3)c(Cl)cc2N1	x	x	x	x	-5%	x
Cc1c(Cl)cccc1-c1ccc(/C=C(\C#N)c2nc3ccccc3[nH]2)o1	x	x	x	x	u	-9%
O=C(Nc1ccc(F)cc1)c1ccc2c(=O)n3c(nc2c1)CCCCC3	x	4.5µM*	3.2µM*	u	13µM*	x
O=C(Nc1ccn(-c2ccccc2)n1)c1ccc(Cl)cc1	u	16%	13%	10%	13µM*	7%[1.84 µM]
O=C(/C=C/c1ccccc1)Oc1ccccc1C(=S)N1CCOCC1	0%	-1%	1%	-1%	3%	x
COc1ccc(OCC(=O)N2CCN(C(=O)c3ccc(OC)c(OC)c3)CC2)cc1	x	x	x	x	u	-3%
O=C(Nc1ccc(F)cc1)N1CCOCC1	0%	0%	-1%	3%	-3%	u
CCOc1ccc(/C=C2\SC(=S)N(CC(=O)N(CCO)C(C)(C)C)C2=O)cc1	7%	-2%	0%	-8%	12µM*	-15%
CCc1nc(Nc2ccc3c(c2)OCCO3)c2oc3ccccc3c2n1	-1%	-4%	-1%	-13%	27µM*	-42%
CCOC(=O)C1CCN(C(=O)c2nn(-c3ccc(C)cc3)c(=O)n(C)c2=O)CC1	x	x	x	x	2%	x
CCCCc1c(C)nc2cc(-c3ccco3)[nH]n2c1=O	12%	u	u	u	12µM*	x
O=C(/C=C/Nc1ccccc1F)c1cccs1	x	4µM*	u	u	0.24µM*	2µM*
Oc1cccc(/C=C/c2ccc3cccc(O)c3n2)c1	u	13%	u	u	1.5µM*	x
CCCCCCNCC1OCc2ccccc2CO1	-8%	-7%	1%	2%	6%	-12%
Cc1ccc(C)c(NC(=O)c2cc3ccccn3n2)c1	16%	2.2µM*	3.5µM*	9.2µM*	11µM*	13µM*
O=C(Sc1cccc2cccnc12)c1ccc(F)cc1	4%	-47%	-49%	u	-20%	-65%
CC1CCC/C(=C\Nc2ccc(O)cc2)C1=O (configuration not stated)	25%	u	2%	18µM*	21µM*	-11%
CC(C)(C)c1ccc(OCc2ccc(C(=O)N/N=C/c3ccc([N+](=O)[O-])cc3)o2)cc1	u	u	1.6µM*	2%	u	20%
CN(CC(=O)NCCc1ccccc1)S(=O)(=O)c1ccccc1	8%	2%	6%	7%	2%	9%
O=C(N/N=C/C=C\c1ccccc1[N+](=O)[O-])c1cc(-c2ccc3ccccc3c2)n[nH]1	-8%	-11%	-8%	u	0%	-22%
COc1ccc(C/C(C)=N/NC(=S)Nc2ccccc2F)cc1	9%	2.5µM*	3.2µM*	8.2µM*	15µM*	-56%
O=[N+]([O-])c1nn(-c2ccc3c(c2)OCCO3)n(O)c1=NCc1ccc(F)cc1Cl	14%	2.8µM*	u	u	u	3.5µM*
COc1ccc2[nH]c(C(=O)Nc3ccc4c(c3)OCO4)cc2c1	14%	2.8µM*	3.2µM*	17%	4.8µM*	x
COC(=O)c1sccc1NC(=O)Nc1ccccc1F	2%	-1%	1%	4%	13µM*	x
SMILES	p53 reactivator	Rab9 promoter act	NPC1 promoter act	ELG1 genotox	FLuc modulator	SMN2 splice enh
CN(C)C(=O)CSc1n[nH]c(=O)n1CCc1ccccc1	-1%	-4%	-1%	1%	3%	x
CCCCN(C)C(=O)CN1C(=O)CCn2nc(-c3cn(C)c4ccccc34)cc21	x	x	x	x	-11%	x
O=[N+]([O-])c1nn(-c2ccc3c(c2)OCCO3)n(O)c1=NCc1ccc(F)cc1	u	3.5µM*	u	u	4.3µM*	4µM*
CCn1cnc2c(Nc3cc(F)cc(F)c3)nc(C#N)nc21	29%	-7%	16%	2%	1%	x
COc1ccc(-c2csc(NCc3ccco3)n2)cc1C	u	4µM*	3.2µM*	u	u	32µM*
Cc1ccccc1C(=O)OCc1cc(=O)n2nc(C3CCCCC3)sc2n1	x	x	x	x	-15%	x
O=C(Nc1ccc(F)c(Cl)c1)C1CCN(c2ncccn2)CC1	x	x	x	x	-13%	-1%
CC(C)c1cnc2c(c1SCC(=O)c1ccc(Cl)cc1)c(=O)n(C)c(=O)n2C	x	x	x	x	-8%	x
COc1ccccc1C(=O)NC1(C(F)(F)F)C(=O)Nc2c1c(=O)[nH]c(=O)n2-c1ccccc1 (configuration not stated)	x	x	x	x	-16%	-7%
COc1ccc(Cn2ccc3nc(C)c(C(=O)Nc4cc(C)cc(C)c4)cc3c2=O)cc1	x	x	x	x	-16%	x
COc1ccc(-n2cnc3cc(NC(=O)c4ccco4)ccc32)cc1	3%	2%	4%	15%	13µM*	-16%
Nc1ncnc(N)c1N=Nc1ccccc1	13%	0%	20%	-14%	-6%	x
O=C(/C=C/c1ccc(Cl)cc1Cl)NC(=S)Nc1ccccn1	u	0.89µM*	1.1µM*	u	u	4%
CCOc1cc(C2Nc3cccc4cccc(c34)N2)ccc1O	2%	18%	19%	-1%	13µM*	1%
Cc1ccc(S(=O)(=O)Nc2cccc(-c3ccc(N4CCCCC4)nn3)c2)s1	x	x	x	x	1.1µM*	x
CC(C)c1ccc2occ(CC(=O)Nc3ccccc3Cl)c2c1	x	x	x	x	-16%	-2%
O=C(O)/C=C/C(=O)c1ccc2c(c1)CCc1ccccc1-2	-26%	u	26%	-11%	24µM*	x
COc1cc(NC(=O)CCn2c(-c3ccccc3)cc(C(C)=O)c2C)cc(OC)c1	x	x	x	x	-2%	x
Cc1nc(-c2ccc(NC(=O)CC(C)C)cc2)cs1	u	3.2µM*	2.8µM*	u	7.6µM*	11µM*
Cc1nn(-c2ccccc2)c2sc(C(=O)Nc3cccc(Cl)c3)cc12	x	x	x	x	-6%	-6%
Cc1ccc(NC(=S)NCc2ccccn2)cc1	0%	23%	0%	1%	-6%	11%
CCOc1ccc(Nc2cc(C)nc(N3CCOCC3)n2)cc1	-7%	6%	-4%	1%	2%	-13%
N#Cc1c(NC(=S)NC(=O)c2ccccc2)sc2c1CCC2	u	u	19%	u	-17%	-17%
